# In the library only some 1.2% were active in any assay of this set; here they are far more common.
# RGS7-Gao: regulators of human RGS7-Galphao interaction. 220,000 tested, 0.35% active. P09471. Multiplexed bead flow cytometry, RGS7-Galphao binding; actives lie on both sides. binding response (% of control), % at 10 µM; in the data active = binding response below about 49% or above about 150%; inconclusive = no clear call, values can overlap the other calls; inactive = in between;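 note: fluorescent Galphao held in activated GDP-AlF4 state binding bead-coupled RGS7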
# Target sequence (P09471 whole entry, looked up): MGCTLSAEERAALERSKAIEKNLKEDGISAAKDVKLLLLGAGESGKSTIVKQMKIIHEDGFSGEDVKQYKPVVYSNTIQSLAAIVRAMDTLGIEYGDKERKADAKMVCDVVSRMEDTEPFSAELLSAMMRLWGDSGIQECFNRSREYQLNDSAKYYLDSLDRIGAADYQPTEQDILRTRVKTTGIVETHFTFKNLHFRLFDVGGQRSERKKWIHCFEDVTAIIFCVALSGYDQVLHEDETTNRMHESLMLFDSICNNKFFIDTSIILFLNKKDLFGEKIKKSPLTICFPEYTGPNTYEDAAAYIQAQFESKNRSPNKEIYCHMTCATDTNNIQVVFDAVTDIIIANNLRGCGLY
# GSH bead fluor: GSH bead compound fluorescence profile | GSH beads flow cytometry, compound fluorescence 488/530 nm; hits give high values | fluorescence (KMESF) at 10 µM | 190,000 tested, 0.25% active; in the data active = fluorescence above about 89;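 note: glutathione beads carrying GST-tagged Bcl family fusion proteins plus one bare bead set; values are compound well signal with DMSO vehicle wells as background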
# RGS8-Gao reg: regulators of human RGS8-Galphao interaction; response (percent of control binding), % at 10 µM; 220,000 tested, 0.34% active; multiplexed bead flow cytometry, RGS8-Galphao binding; actives lie on both sides; in the data active = response below about 60% or above about 140%; inactive = in between;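 note: Galphao activated as the GDP aluminium fluoride complex binding bead-coupled RGS8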
# Avidin bead fluor: avidin bead compound fluorescence profile; Avidin beads, compound fluorescence 488/530 nm, flow cytometry; hits give high values; fluorescence (KMESF) at 10 µM; 220,000 tested, 0.38% active; AID 1775; in the data active = fluorescence above about 47
# RGS16-Gao HTS: RGS16-Galphao interaction regulator (human); AID 1441; bead-based flow cytometry RGS16-Galphao binding, fluorescence; actives lie on both sides; binding response (% of control), % at 10 µM; 220,000 tested, 0.38% active; O15492+P09471;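 note: Galphao activated by GDP with aluminum fluoride before binding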
# Target sequence (O15492 whole entry, looked up): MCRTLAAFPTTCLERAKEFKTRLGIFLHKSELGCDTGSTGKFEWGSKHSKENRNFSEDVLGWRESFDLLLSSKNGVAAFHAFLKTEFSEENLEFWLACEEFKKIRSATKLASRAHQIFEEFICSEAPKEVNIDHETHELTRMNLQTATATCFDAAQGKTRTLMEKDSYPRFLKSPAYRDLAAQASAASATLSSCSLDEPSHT
# Target sequence (P09471 whole entry, looked up): as the sequence (P09471 whole entry, looked up) above
# RGS4-Gao reg: human RGS4-Galphao interaction regulation; P09471; 220,000 tested, 0.33% active; binding response (% of control), % at 10 µM; Multiplexed bead flow cytometry, RGS4-Galphao binding; actives lie on both sides; in the data active = binding response below about 49% or above about 150%; inactive = in between;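 note: fluorescent Galphao activated with aluminum fluoride binding bead-coupled RGS4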
# RGS4-Gao HTS: modulates binding between human RGS4 and Galphao; shares compounds with RGS16-Gao HTS; RGS4–Galpha-o binding response, % at 10 µM; multiplexed bead flow cytometry, RGS–Galpha-o binding; 1,600 tested, 99% active;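 note: fluorescently labeled Galpha-o bound to GDP with aluminium fluoride binding biotinylated RGS beads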
# Avidin counter: interferes with biotinylated probe binding to avidin beads | shares compounds with RGS16-Gao HTS | streptavidin beads, fluorescein-biotin binding, flow cytometry | inhibition, % at 10 µM | 1,700 tested, under 10 active | AID 1783;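 active = inhibition above 50%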;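 note: median green fluorescence of gated singlet beads compared with DMSO control wells; 0% = DMSO wells and 100% = complete loss of bead fluorescence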
# RGS8-Gao single: RGS8-Galphao interaction regulation, single point confirmation; shares compounds with RGS16-Gao HTS; binding response (% of control), % at 10 µM; 1,700 tested, 3% active; bead-based flow cytometry RGS8-Galphao binding, fluorescence; actives lie on both sides; in the data active = binding response below about 72% or above about 130%; inactive = in between;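 note: Galphao activated as GDP AlF4 complex before binding bead RGS8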
# RGS7-Gao confirm: RGS7-Galphao interaction regulation, single point confirmation; response (percent of control binding), % at 10 µM; bead-based flow cytometry RGS7-Galphao binding; actives lie on both sides; AID 1837; shares compounds with RGS16-Gao HTS; 1,700 tested, 7.8% active; in the data active = response below about 75% or above about 130%; inactive = in between;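 note: fluorescent Galphao activated with GDP and aluminum fluoride binding bead-coupled RGS7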
# RGS16-Gao single: RGS16-Galphao interaction regulation, single point confirmation | shares compounds with RGS16-Gao HTS | bead-based flow cytometry, RGS16-Galphao binding; actives lie on both sides | response (% of control binding), % at 10 µM | 1,700 tested, 4% active | AID 1838; in the data active = response below about 74% or above about 130%; inactive = in between;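 note: Galphao activated as the GDP aluminium fluoride complex binding bead-coupled RGS16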
# RGS4-Gao single: confirmation of regulators of human RGS4-Galphao interaction; 1,700 tested, 4% active; RGS4-Galphao binding, multiplexed bead flow cytometry; actives lie on both sides; binding response (% of control), % at 10 µM; shares compounds with RGS16-Gao HTS; in the data active = binding response below about 74% or above about 130%; inactive = in between
# RGS19-Gao conf: RGS19-Galphao interaction regulation, single point confirmation; shares compounds with RGS16-Gao HTS; bead-based flow cytometry RGS19-Galphao binding; actives lie on both sides; response (percent of control binding), % at 10 µM; 1,700 tested, 5% active; AID 1841; in the data active = response below about 50% or above about 160%; inactive = in between;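 note: 100% = no compound control and 0% = blank background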
# Active calls of the source: *; ? = inconclusive; · = not tested or not shown; [ ] = remark or other dose. Unless noted, the rule behind the calls is not given here.
SMILES,RGS7-Gao,GSH bead fluor,RGS8-Gao reg,Avidin bead fluor,RGS16-Gao HTS,RGS4-Gao reg,Avidin counter,RGS8-Gao single,RGS7-Gao confirm,RGS16-Gao single,RGS4-Gao single,RGS19-Gao conf,others
CN(C)CCNc1oc(-c2cccc(Cl)c2)nc1C#N,12.5*,11,31.4*,5,5.0*,0.2*,-0.8,97.5,98.0,99.1,99.2,105.5,
Cc1ccc(-c2cc(C(=O)N3CCCc4ccccc43)c3ccccc3n2)cc1,101.4,17,100.5,11,100.8,100.8,·,·,·,·,·,·,
O=C(CSc1nncn1-c1ccccc1)Nc1ccc(N2CCOCC2)cc1,103.9,19,101.5,8,101.6,103.4,·,·,·,·,·,·,
CNCCCNC(=O)c1ccc(/C=N/O)nc1,101.7,13,99.9,10,101.8,101.1,·,·,·,·,·,·,
COc1ccc(N/C=C/C(=O)c2ccc(Cl)cc2)cc1,125.4,10,60.0*,11,60.8,127.9,-0.8,99.3,102.0,104.5,102.2,100.2,RGS4-Gao HTS=127.9*
COc1ccc(CCNC(=O)c2cc3c(=O)n(C)c4ccccc4c3n2C)c(OC)c1,?,·,88.8,3,81.6,84.6,·,·,·,·,·,·,
CCCCCCOc1ccc(N2C(=O)CC(N3CCN(CCN=CC4C(=O)CC(C)(C)CC4=O)CC3)C2=O)cc1 (stereo not drawn),157.8*[activator],14,97.4,85*,102.5,121.5,-1.6,98.8,96.9,98.3,98.5,93.6,RGS4-Gao HTS=121.5*
COc1cc(OC)cc(C(=O)N[C@H](C(=O)OCC(=O)Nc2ccc(F)c(F)c2F)C(C)C)c1,?,14,100.2,8,102.1,98.5,·,·,·,·,·,·,
Cn1c(CO)cnc1-c1ccccc1,?,·,132.4,6,150.3,151.4*[activator],-0.5,99.6,99.1,97.2,102.4,98.7,
c1ccc(Nc2c3c(nc4ncnn24)CCC3)cc1,·,46,·,·,·,·,0.1,94.7,55.8*,76.2,72.0*,62.0,
O=C(NNc1nc(-c2ccccc2)c2cc(Br)ccc2n1)c1ccc(S(=O)(=O)N2CCOCC2)cc1,102.9,2,103.8,3,106.9,102.9,·,·,·,·,·,·,
CCCS(=O)(=O)N1CCCC(C(=O)NCCCN2CCN(c3cccc(Cl)c3)CC2)C1 (stereo not drawn),233.8*[activator],29,145.7*[activator],150*,668.4,294.6*[activator],1.2,96.9,92.5,90.4,92.2,58.6,
Cn1nnnc1SCC1=C(C(=O)O)N2C(=O)[C@@H](NC(=O)[C@H](O)c3ccccc3)[C@H]2SC1,·,16,·,·,·,·,·,·,·,·,·,·,
COC(=O)c1ccc(NC(=O)C2CCN(C(=O)c3cc(OC)c(OC)c(OC)c3)CC2)cc1,137.3,35,·,·,·,276.4*[activator],-2.1,102.8,106.5,102.6,100.4,107.3,
Cc1nnsc1-c1onc(C)c1C(=O)Nc1cc(Cl)cc(Cl)c1,?,·,97.7,7,96.2,97.2,·,·,·,·,·,·,
COc1ccc(CN2CCc3ccccc3C2)c(OC)c1,?,·,101,7,102,101,·,·,·,·,·,·,
O=C(c1cc2n(n1)C(C(F)(F)F)CC(c1ccco1)N2)N1CCN(c2ccccn2)CC1 (stereo not drawn),·,46,·,·,·,·,-0.8,98.6,99.0,103.2,96.3,118.7,
CC1=CC(c2ccc(Cl)cc2)n2nc(NS(=O)(=O)c3ccc(C)cc3)nc2N1 (stereo not drawn),96.3,4,94.6,7,95.4,95.7,·,·,·,·,·,·,
CCC(=O)NC1=C(NC(C)c2ccccc2)C(=O)c2ccccc2C1=O (stereo not drawn),106.8,26,106.8,4,104.0,108.8,·,·,·,·,·,·,
CC1CCCC(C)N1C(=O)CN1C(=O)C(C)(C)Oc2ccc(C(=O)NC3CCCC3)cc21 (stereo not drawn),·,41,·,·,·,·,-0.5,99.7,101.9,100.5,100.9,97.8,
COC(=O)c1cc(NC(=O)c2cccc(C(F)(F)F)c2)c(=O)oc1C,?,19,102.5,11,102.7,102.8,·,·,·,·,·,·,
CO/N=C/C(=N\Nc1ccc(OC)cc1)C(=O)c1ccc(F)cc1,34.9*,15,44.7*,5,36.7,40.2*,1.7,101.3,93.8,102.2,98.2,81.0,
COc1ccc(C(=O)c2ccc(OC)c(Br)c2)cc1Br,120.0,11,131.4,4,253.9*[activator],120.3,-0.1,99.5,100.7,98.2,99.8,89.0,RGS4-Gao HTS=120.3*
COc1ccc(/C=C(\C#N)C(=O)Nc2cc(C)c(Cl)cc2OC)cc1O,?,·,103.3,13,88.5,86.1,·,·,·,·,·,·,
FC(F)(F)c1cnc(-c2cnc(-c3cccnc3)nc2)c(Cl)c1,90.5,12,96.7,12,100.5,89.9,·,·,·,·,·,·,
SMILES,RGS7-Gao,GSH bead fluor,RGS8-Gao reg,Avidin bead fluor,RGS16-Gao HTS,RGS4-Gao reg,Avidin counter,RGS8-Gao single,RGS7-Gao confirm,RGS16-Gao single,RGS4-Gao single,RGS19-Gao conf,others
CN=Cc1cc(-c2ccccc2)sc1O,102.5,30,95.5,9,95.2,103.0,·,·,·,·,·,·,
CCC(Cc1ccccc1)NC(=O)C1=C(C)C(=O)OC12CCC(C)CC2 (stereo not drawn),31.9*,13,55.6*,3,50.4,59.0,-2.1,90.2,76.2,87.3,83.0,76.5,RGS4-Gao HTS=59.0*
CC12c3ccccc3C(c3ccccc31)C1C(=O)N(c3cccnc3)C(=O)C12 (stereo not drawn),102.5,16,102.6,16,102.3,103.8,·,·,·,·,·,·,
CC(C)Cn1c(-c2nn(C)cc2Cl)n[nH]c1=S,45.2*,22,58.6*,4,41.0,49.3*,-1.0,96.7,111.0,97.3,103.6,91.0,
Cc1ccc(-c2[nH]nc3c2C(c2ccoc2)C(C#N)=C(N)O3)cc1C (stereo not drawn),102.3,24,100.5,31,101.6,102.4,·,·,·,·,·,·,
COC(=O)CCC(=O)Nc1sc(C)c(C)c1C(N)=O,·,44,·,·,·,·,0.0,82.1,72.6*,69.7*,69.4*,44.1*,
O=C(CCN1C(=O)/C(=C/c2ccccc2Cl)SC1=S)NC1=NCCS1,122.2,12,157.3*[activator],17,306.7,127.0,2.2,105.5,97.9,100.8,97.8,95.4,RGS4-Gao HTS=127.0*
CCOc1ccc2oc(=O)cc(C)c2c1,103.2,49,104.1,13,109.2,101.6,·,·,·,·,·,·,

# Screening results (PubChem)
